Screens as filed in PubChem.
CF NFkB block: blocks PAF-induced NF-kB reporter in cystic fibrosis cells. KKLEB NF-kB-GFP reporter, GFP fluorescence overnight. inhibition, % at 5 µM. 360,000 compounds, 0.86% hits. AID 588850;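 active = at least 50% inhibition at 5 µM, scaled per plate between neutral and stimulator controls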;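 note: PAF is a Pseudomonas aeruginosa culture filtrate used as stimulus; plate controls were PAF-stimulated DMSO wells for no effect and unstimulated DMSO wells for full effect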
TROY NFkB inh: blocks TROY-dependent signaling in reporter cells; Q293 LMP1-TROYcd NF-kB luciferase reporter, 4 h; inhibition, % at 10 µM; 360,000 compounds, 0.98% hits; AID 1347056;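 active = compounds whose plate-normalised and pattern-corrected inhibition of the luciferase reporter signal at the single screening dose is 50% or more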
KKLEB cytotox: CF airway cell cytotoxicity counter-screen. 360,000 compounds, 0.36% hits. activity change (cytotoxicity), % at 5 µM. KKLEB CF airway cells viability, ATPlite luminescence, overnight; active compounds read low; cells stimulated with P. aeruginosa culture filtrate. AID 602141;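 active = corrected activity change at or below -50% at 5 µM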
TWEAK Fn14 block: TWEAK-Fn14 signaling inhibition; TWEAK-stimulated Fn14 reporter cells, luciferase luminescence, 8 h; inhibition, % at 10 µM; 360,000 compounds, 2% hits; AID 1159606; in the data active = inhibition above about 50%
HIF-2a inh: blocks HIF-2a reporter activity. 786-0 RCC cells HIF-2a reporter, luciferase luminescence, overnight. inhibition, % at 18.8 µM. 360,000 compounds, 0.72% hits;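 active = inhibition of the luminescence signal of 40% or more relative to plate controls, in a single-dose primary screen at 18.75 µM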
Peg3 prom inh: inhibitors of Peg3 promoter; 360,000 compounds, 1.7% hits; HeLa PEG-Prom luciferase reporter, luminescence, overnight; inhibition, % at 20 µM;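 active = inhibition of at least 50% at 20 µM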
CF NFkB conf: CF NF-kB inhibition confirmation, single concentration | shares compounds with CF NFkB block | inhibition, % at 5 µM | KKLEB CF airway cells, PAF-induced NF-kB-GFP fluorescence, overnight | AID 602472 | 1,300 compounds, 64% hits; in the data active = inhibition above about 40%;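 note: stimulus PAF is a Pseudomonas aeruginosa filtrate and not platelet activating factor; plate controls were DMSO wells with stimulus for no effect and unstimulated DMSO wells for full effect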
* = called active by the depositor. Hits are enriched below; roughly 4% of the tested compounds scored in any of these assays.

What do the screens show for `CN(C)c1ccc(-c2nnn(CC(=O)NCc3ccc4c(c3)OCO4)n2)cc1`?
CF NFkB block: -2.8; TROY NFkB inh: -61.6; KKLEB cytotox: 0.0; TWEAK Fn14 block: -7.8; HIF-2a inh: -38.7; Peg3 prom inh: -122.2

Results for COC(=O)c1cc(N=CC2=C(O)CC(C)(C)CC2=O)cc(C(=O)OC)c1 ?
CF NFkB block: 21.2; TROY NFkB inh: 3.8; KKLEB cytotox: -18.4; TWEAK Fn14 block: 2.0; HIF-2a inh: 13.0; Peg3 prom inh: 7.9

What do the screens show for `C[C@@H]1C[C@H]2[C@@H]3C[C@H](F)C4=CC(=O)C=C[C@]4(C)[C@@]3(F)[C@@H](O)C[C@]2(C)[C@@]1(O)C(=O)CO`?
CF NFkB block: 77.6*; TROY NFkB inh: 21.1; KKLEB cytotox: -24.4; TWEAK Fn14 block: 9.9; HIF-2a inh: 29.0; Peg3 prom inh: -2.9; CF NFkB conf: 24.7

What do the screens show for `O=C(NCc1cccc(C(F)(F)F)c1)c1ccc2nc([C@H]3C[C@H](O)[C@@H](CO)O3)[nH]c2c1`?
CF NFkB block: -14.1; TROY NFkB inh: -4.2; KKLEB cytotox: 17.6; TWEAK Fn14 block: -3.5; HIF-2a inh: -11.6; Peg3 prom inh: 1.1

How did O=C(Nc1nnc(CCN2CCCCC2)s1)C1CCCCC1 do in these assays?
CF NFkB block: -12.2; TROY NFkB inh: -32.4; KKLEB cytotox: 16.9; TWEAK Fn14 block: 5.7; HIF-2a inh: 4.7; Peg3 prom inh: 1.5

Results for COc1ccc(OC)c(C2CC(=O)c3c([nH]c(C(=O)OC(C)C)c3C)C2)c1 (stereo not drawn) ?
CF NFkB block: 61.0*; TROY NFkB inh: -18.1; KKLEB cytotox: -12.4; TWEAK Fn14 block: 49.8; HIF-2a inh: -37.5; Peg3 prom inh: -29.6; CF NFkB conf: 86.3*

What do the screens show for `COC(=O)c1ccc2nc(-c3ccc(S(C)(=O)=O)cc3)cn2c1`?
CF NFkB block: 2.6; TROY NFkB inh: -41.5; KKLEB cytotox: -3.7; TWEAK Fn14 block: -3.3; HIF-2a inh: -142.8; Peg3 prom inh: -160.5

What do the screens show for `CC(C)Oc1ccc2c(=O)c(-c3ccccc3)coc2c1`?
CF NFkB block: -4.9; TROY NFkB inh: -28.1; KKLEB cytotox: -26.6; TWEAK Fn14 block: 14.4; HIF-2a inh: -270.8; Peg3 prom inh: -309.6

What do the screens show for `CCCCCOC(=O)c1[nH]c2c(c1C)C(=O)CC(c1ccco1)C2` (stereo not drawn)?
CF NFkB block: 52.4*; TROY NFkB inh: 21.1; KKLEB cytotox: -47.0; TWEAK Fn14 block: 38.6; HIF-2a inh: -4.7; Peg3 prom inh: -20.9; CF NFkB conf: 84.5*

What do the screens show for `C[C@@H]1C[C@H]2[C@@H]3CCC4=CC(=O)C=C[C@]4(C)[C@@]3(F)[C@@H](O)C[C@]2(C)[C@@]1(O)C(=O)CO`?
CF NFkB block: 70.6*; TROY NFkB inh: 27.1; KKLEB cytotox: 13.2; TWEAK Fn14 block: -12.0; HIF-2a inh: 34.6; Peg3 prom inh: -7.3; CF NFkB conf: 21.4

How did Cc1cccc(C(=O)N[C@H](C(=O)Nc2nc3ccccc3[nH]2)C(C)C)c1 do in these assays?
CF NFkB block: 65.7*; TROY NFkB inh: 26.4; KKLEB cytotox: -29.6; TWEAK Fn14 block: 50.0; HIF-2a inh: 28.4; Peg3 prom inh: 17.1; CF NFkB conf: 83.4*

How did CCCCCCc1cc2cc(C(=O)Nc3ccccc3OC)c(=O)oc2cc1O do in these assays?
CF NFkB block: 53.6*; TROY NFkB inh: 5.8; KKLEB cytotox: -42.4; TWEAK Fn14 block: 11.8; HIF-2a inh: 9.2; Peg3 prom inh: 2.6; CF NFkB conf: 55.3*

What do the screens show for `COc1ccc(-n2c(C)cc3cc(OC(C)=O)ccc32)cc1`?
CF NFkB block: 57.2*; TROY NFkB inh: -12.4; KKLEB cytotox: -11.4; TWEAK Fn14 block: 28.1; HIF-2a inh: -75.9; Peg3 prom inh: -138.4; CF NFkB conf: 57.6*

What do the screens show for `O=C1NC2(CCN(Cc3ccccc3)CC2)Oc2ccccc21`?
CF NFkB block: 10.5; TROY NFkB inh: 10.1; KKLEB cytotox: -3.7; TWEAK Fn14 block: 5.4; HIF-2a inh: 16.5; Peg3 prom inh: 14.4

How did COc1ccc(Cl)cc1NC(=O)CN(C)C(=O)c1cc(-c2ccncc2)nc2ccccc12 do in these assays?
CF NFkB block: 60.6*; TROY NFkB inh: 5.7; KKLEB cytotox: -36.5; TWEAK Fn14 block: 6.9; HIF-2a inh: 6.3; Peg3 prom inh: 42.3; CF NFkB conf: 10.0

What do the screens show for `O=C(NCCOc1ccccc1)C1CCC(=O)N(Cc2ccc(Cl)cc2)C1` (stereo not drawn)?
CF NFkB block: 4.6; TROY NFkB inh: -10.7; KKLEB cytotox: 5.7; TWEAK Fn14 block: -5.5; HIF-2a inh: -10.5; Peg3 prom inh: 3.8

Results for Cc1noc(C)c1COC(=O)c1ccc(S(=O)(=O)NCc2ccco2)cc1 ?
CF NFkB block: 10.6; TROY NFkB inh: 15.8; KKLEB cytotox: -5.7; TWEAK Fn14 block: 19.5; HIF-2a inh: 12.1; Peg3 prom inh: 13.0

Results for CCC1CCc2c(sc(NC(=O)c3cnccn3)c2C(N)=O)C1 (stereo not drawn) ?
CF NFkB block: 65.2*; TROY NFkB inh: -31.8; KKLEB cytotox: -38.2; TWEAK Fn14 block: -20.3; HIF-2a inh: -10.6; Peg3 prom inh: -87.3; CF NFkB conf: 10.9

Results for COc1ccc(/C=C/C(=O)c2cc(F)ccc2OC(=O)c2ccccc2C)cc1OC ?
CF NFkB block: 54.2*; TROY NFkB inh: 24.1; KKLEB cytotox: -27.0; TWEAK Fn14 block: 52.9*; HIF-2a inh: 24.5; Peg3 prom inh: 19.3; CF NFkB conf: 45.4*

Results for O=C(N/N=C/c1ccccc1Cl)c1[nH]c2ccc(Br)cc2c1-c1ccccc1 ?
CF NFkB block: 63.2*; TROY NFkB inh: 21.0; KKLEB cytotox: -14.0; TWEAK Fn14 block: 38.1; HIF-2a inh: 13.2; Peg3 prom inh: 14.0; CF NFkB conf: 76.0*

What do the screens show for `O=C(O)Cc1cn(-c2ccccc2)nc1-c1ccccc1`?
CF NFkB block: -2.9; TROY NFkB inh: 0.5; KKLEB cytotox: 2.1; TWEAK Fn14 block: -4.6; HIF-2a inh: 9.5; Peg3 prom inh: 0.6

How did Cc1ccc(-c2cc(C(=O)N(C)Cc3cnn(C)c3C)c3cc(Br)ccc3n2)cc1 do in these assays?
CF NFkB block: 66.9*; TROY NFkB inh: -25.7; KKLEB cytotox: -6.7; TWEAK Fn14 block: 26.5; HIF-2a inh: -42.6; Peg3 prom inh: -16.9; CF NFkB conf: 58.1*

What do the screens show for `Cn1c(N2CCN(C(c3ccccc3)c3ccccc3)CC2)nc2c1c(=O)[nH]c(=O)n2C`?
CF NFkB block: 68.9*; TROY NFkB inh: 9.0; KKLEB cytotox: -17.3; TWEAK Fn14 block: 22.8; HIF-2a inh: 12.4; Peg3 prom inh: 43.1; CF NFkB conf: 83.9*

How did CCCCCC(=O)N/N=C/c1ccco1 do in these assays?
CF NFkB block: 11.6; TROY NFkB inh: -8.3; KKLEB cytotox: -11.2; TWEAK Fn14 block: 2.6; HIF-2a inh: 4.2; Peg3 prom inh: -5.8

Results for CCOc1ccc(NC(=O)c2ccc(F)c(S(=O)(=O)N3CCN(c4ccccn4)CC3)c2)cc1 ?
CF NFkB block: -3.3; TROY NFkB inh: 44.1; KKLEB cytotox: -5.9; TWEAK Fn14 block: 44.2; HIF-2a inh: -11.0; Peg3 prom inh: 4.1

How did Cc1ccc(Nc2nc3nonc3[nH]c2=O)cc1Cl do in these assays?
CF NFkB block: 51.7*; TROY NFkB inh: 41.0; KKLEB cytotox: -35.1; TWEAK Fn14 block: 58.9*; HIF-2a inh: -144.7; Peg3 prom inh: 1.5; CF NFkB conf: 80.7*
